Rows were chosen to be rich in hits. Some 1.6% of all compounds tested hit in one or more screens of this group.
KCNQ2 pot: potentiators of rat KCNQ2 potassium channel; O88943; CHO-K1 KCNQ2, FluxOR thallium flux fluorescence; active compounds read high; B-score at 10 µM; 310,000 compounds, 0.54% hits; AID 2239;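 active = fluorescence ratio B-score at least 3 SD of library B-scores, with initial fluorescence B-score within 3 of them, cut at about 5.3 in these data; same plate scores as AID 2156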;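 note: B-score of peak minus minimum over baseline fluorescence ratio after K+ and Tl+ stimulus; positive B-score means potentiation of KCNQ2 with more thallium influx and brighter signal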
KCNQ2 block: blocks the rat KCNQ2 potassium channel. O88943. CHO-K1 KCNQ2, FluxOR thallium flux, 20 min; active compounds read low. B-score at 10 µM. 310,000 compounds, 1.1% hits. AID 2156;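 active = fluorescence ratio B-score at most minus 3 library SDs, with starting brightness B-score within 2 library SDs, cut at about -5.5 in these data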
The depositor's hits bear a star.

CCC[C@@H]1C[C@@]1(CCC)[C@@H](NP(=O)(c1ccccc1)c1ccccc1)c1ccc(C(=O)OC)cc1 was read as KCNQ2 block inactive.
COc1ccc(Cn2nnnc2C(c2cc3cccc(C)c3[nH]c2=O)N2CCOCC2)cc1 (centres undefined) was read as KCNQ2 block inactive.
For Cc1nn(CC(C)C(=O)N2CCN(S(=O)(=O)c3ccc(Cl)cc3)CC2)c(C)c1C (centres undefined) the results were KCNQ2 block inactive.
Cc1ccccc1CN1CCN(Cc2ccccc2C(F)(F)F)CC1 was read as KCNQ2 block inactive.
For Cc1ccc(S(=O)(=O)NCCn2nc(C)nc2C)cc1 the results were KCNQ2 pot 0.05 and KCNQ2 block inactive.
For CCOC(=O)c1c(-c2ccc(C)o2)csc1NC(=O)COC(=O)c1cccs1 the results were KCNQ2 pot -5.99 and KCNQ2 block -5.99*.
COc1cccc(/C=N/NC(=O)CSc2ccccc2C)c1O was read as KCNQ2 pot 9.45* and KCNQ2 block inactive.
Screening NC(=O)COC(=O)c1oc2ccccc2c1CSc1ccc(Cl)cc1 returned KCNQ2 block inactive.
Cc1cccc(NCc2ccc(Br)cc2)n1 was read as KCNQ2 block inactive.
Screening Cc1ccc2c(C)c(C(=O)NCCN3CCOC3=O)oc2c1C returned KCNQ2 pot 5.47* and KCNQ2 block inactive.
`COc1ccc(C(=O)CCC(=O)N2CCN(c3cc(C)ccc3C)CC2)cc1` gave KCNQ2 block inactive.
Screening Cc1nc(C(=O)Nc2cccc(Cl)c2Cl)nn1-c1cc(OC(C)C)c(Cl)cc1Cl returned KCNQ2 pot -6.35 and KCNQ2 block -6.35*.
COC(=O)c1ccc(OC)c(CSc2nnc(COc3cccc(C)c3)o2)c1 was read as KCNQ2 pot -6.07 and KCNQ2 block -6.07*.
`Cc1ccc2cc(C(c3nnnn3C3CCCC3)N3CCN(c4ccc(F)cc4)CC3)c(=O)[nH]c2c1` (centres undefined) gave KCNQ2 block inactive.
`COC(=O)c1c(NC(=O)CCc2ccc(C)o2)sc(C)c1C` gave KCNQ2 pot -5.87 and KCNQ2 block -5.87*.
For COc1ccc(C2CC(c3ccccc3)Nc3nc(NC(=O)c4ccco4)nn32)cc1 (centres undefined) the results were KCNQ2 pot 0.64 and KCNQ2 block inactive.
Screening CC(C)CCNC(=O)C1CCN(S(=O)(=O)c2ccc3c(c2)CC(C)N3C(=O)C2CCC2)CC1 (centres undefined) returned KCNQ2 pot 0.37 and KCNQ2 block inactive.
Screening O=C(NC(=S)Nc1ncc(Br)cc1Br)c1ccccc1 returned KCNQ2 pot 0.99 and KCNQ2 block inactive.
`CN(C(=O)COC(=O)COc1ccc(Cl)cc1)C1CCCCC1` gave KCNQ2 block inactive.
`Cc1ccc(S(=O)(=O)N2CCN(CC(=O)N/N=C/c3ccco3)CC2)cc1` gave KCNQ2 pot 0.05 and KCNQ2 block inactive.
For COc1ccccc1NC(=O)c1cc(C)nc2ccccc12 the results were KCNQ2 block inactive.
`c1ccc(CN(Cc2ccco2)C(c2ccncc2)c2nnnn2C2CCCC2)cc1` (centres undefined) gave KCNQ2 block inactive.
Screening C=C(C)COc1ccc(-c2n[nH]c(C)c2-c2ccc(OC)c(OC)c2)c(O)c1 returned KCNQ2 block inactive.
Screening Cc1ccc(-n2cc(CNCCc3cscn3)c(-c3ccc(F)cc3)n2)cc1 returned KCNQ2 pot -6.78 and KCNQ2 block -6.78*.
Screening O=C(NCc1nc2ccccc2[nH]1)C1=C[C@@H](C2CCCCC2)C[C@@H](OCCCCO)O1 returned KCNQ2 block inactive.
`O=C(NCCN1CCCC1)c1ccc2c(=O)n(CCc3ccccc3)c(=O)[nH]c2c1` gave KCNQ2 pot -6.03 and KCNQ2 block -6.03*.
CCCC1=Nc2cc(C(=O)N3CCN(c4ccccn4)CC3)ccc2Sc2ccc(C)cc21 was read as KCNQ2 pot -5.65 and KCNQ2 block -5.65*.
COc1ccc(C(=O)N/C(=C/c2cccnc2)C(=O)N2CCN(C)CC2)cc1OC was read as KCNQ2 block inactive.
`O=C1CCC(C(=O)N2CCCO2)CN1Cc1cccc(C(F)(F)F)c1` (centres undefined) gave KCNQ2 block inactive.
Screening CCC(C)(C)n1nnnc1C(c1ccc(C)cc1)N1CCSCC1 (centres undefined) returned KCNQ2 block inactive.
For COc1ccc(C(=O)NNC(=O)COc2ccc(Cl)cc2C)cc1S(=O)(=O)N1CCOCC1 the results were KCNQ2 pot -5.6 and KCNQ2 block -5.6*.
For Cc1ccc(S(=O)(=O)Oc2ccccc2/C=N/NC(=O)c2c(Cl)cnn2C)cc1 the results were KCNQ2 pot -6.05 and KCNQ2 block -6.05*.

Screening data: PubChem BioAssay, Johns Hopkins Ion Channel Center
